# hNpr1 antagonist – blocks ANP-stimulated signaling of human Npr1 receptor; P16066; HEK293 hNpr1 GloSensor cGMP, ANP-stimulated luminescence; Potency, µM (series often up to 46.3 µM), inactives show at the top dose activity change, negative = inhibition, actives largely listed as inhibitors; 1.6% of 76,000 active; AID 1347048; calls by dose curve; further: nearly all actives have a fitted effect of over 60% in size
#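 HEK293 cells stably expressing human Npr1 and cGMP GloSensor pGS-40F, loaded 2 h with 2% GloSensor reagent, given compound 30 min at room temperature. Luminescence read before and 20 min after 0.1 nM hNppA.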
# NIH3T3 tox – NIH 3T3 cell cytotoxicity; NIH 3T3 viability, CellTiter-Glo ATP luminescence, 48-72 h; 4.3% of 94,000 active; Potency, µM (doses to about 96.7 µM), for inactives: at the top dose activity change, negative = cytotoxicity, hits mostly inhibitors; further: nearly all actives have a fitted effect of over 55% in size
#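 First NIH 3T3 cells are plated at 400 cells/well; next compound is pinned in; then plates incubate 48 or 72 hr at 37 °C; finally CellTiter-Glo is added and luminescence read after 10 min.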
# GPT2 inh – GPT2 alanine aminotransferase inhibition. Recombinant GPT2, coupled pyruvate oxidase/HRP Amplex Red fluorescence. 0.25% of 100,000 active. Potency, µM (doses to about 57.7 µM), without a hit: at the top dose activity change, negative = inhibition, usual class: inhibitors. Q8TD30; further: nearly all actives have a fitted effect of over 60% in size
# Target sequence (Q8TD30 whole entry, looked up): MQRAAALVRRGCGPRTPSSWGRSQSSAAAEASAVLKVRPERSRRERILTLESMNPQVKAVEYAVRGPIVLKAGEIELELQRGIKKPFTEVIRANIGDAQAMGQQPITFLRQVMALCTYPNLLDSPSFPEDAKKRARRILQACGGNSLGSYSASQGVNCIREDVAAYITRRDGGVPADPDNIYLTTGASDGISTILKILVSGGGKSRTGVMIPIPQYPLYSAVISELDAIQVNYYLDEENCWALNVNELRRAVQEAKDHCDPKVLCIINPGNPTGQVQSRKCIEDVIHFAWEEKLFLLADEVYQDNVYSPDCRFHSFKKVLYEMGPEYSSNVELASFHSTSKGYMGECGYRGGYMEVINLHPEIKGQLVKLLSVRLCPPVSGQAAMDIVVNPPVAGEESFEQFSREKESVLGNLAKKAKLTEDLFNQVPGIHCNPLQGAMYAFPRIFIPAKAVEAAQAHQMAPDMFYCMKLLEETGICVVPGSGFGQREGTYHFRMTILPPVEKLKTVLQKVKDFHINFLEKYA
#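 Inhibition is scored from Amplex Red fluorescence generated when pyruvate oxidase and HRP act on pyruvate released by GPT2. Reactions contain 10ng/uL enzyme, 250uM a-KG and 2mM L-alanine and run 30 min at room temperature.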
# FLuc inh – Photinus pyralis luciferase inhibition; P08659; purified P. pyralis luciferase, luminescence, biochemical; Potency, µM (top dose mostly 115 µM), hits mostly inhibitors; 2.5% of 76,000 active; further: nearly all actives have a fitted effect of over 65% in size
#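 Luminescence read by CCD imager after adding enzyme (10nM final) to wells holding compound, titrated in qHTS. Substrates 10uM each D-luciferin and ATP; buffer 50mM Tris acetate pH 7.5, 10mM Mg acetate, Tween-20, BSA.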
# HEK293 tox – cytotoxic compounds in HEK 293 cells; HEK 293 viability, ATP luminescence (CellTiter-Glo), 48-72 h; Potency, µM (doses to about 115 µM), without a hit: at the top dose activity change, negative = cytotoxicity, most hits filed as inhibitors; 6.6% of 94,000 active; further: nearly all actives have a fitted effect of over 60% in size
#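 HEK 293 seeded at 250 cells/well receive compound via pintool. After 48 or 72 hr at 37 degree Celsius, 5% CO2 and 95% humidity, CellTiter-Glo is dispensed and luminescence read following 10 min at room temperature.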
# Starred values were filed as active, the others as inactive; i = inactive; ? = inconclusive; / = no result given; ! = not confirmed by another sample; [ ] = another dose, or the depositor's remark. Rows were chosen to be rich in hits. Some 10% of all compounds tested hit in one or more screens of this group. Unless noted, the call rests on the fitted dose curve; in most records, active means well fitted curve in the direction sought with a large enough effect; inconclusive means small, poorly fitted or top-dose-only effect, or another doubt; inactive means no such curve, though single readings can be large; an effect the other way counts as inactive or inconclusive. On the % scale 0 is the no-effect control and ±100 the full control effect; potency means the concentration at half of the fitted maximal effect.
SMILES,hNpr1 antagonist,NIH3T3 tox,GPT2 inh,FLuc inh,HEK293 tox
CSc1ccc(-c2cccc(CN3CCC(N[S+](=O)([O-])c4cccc(C(F)(F)F)c4)CC3)c2)cc1,/,10µM*,/,/,13µM*
Cc1ncsc1CN1CCC(Cc2ncc(C)n2CC2CC2)C1 (centres undefined),7%,3%,3%,i,-3%
COc1ccccc1NC(=O)c1cc2c(n1C)CCN(Cc1cccc(C)c1)C2,0%,?,i,32µM*,?
COc1ccc(-c2cc(-c3ccc4cn[nH]c4c3)cn3cncc23)cn1,-17%[70.6 µM],45µM*,-9%[88.5 µM],?,?
COc1cccc(CNC(=O)c2ccc3nnc(-c4cccc(C(F)(F)F)c4)n3c2)c1,/,?,i,/,45µM*
COCC(=O)NCCc1ncc(C)n1C1CCCCCC1,/,-18%,0%,/,-16%
CN(Cc1ccccc1C(F)(F)F)Cc1ccnn1C,-1%[70.6 µM],-19%[138 µM],-19%[88.5 µM],i,?
CCS(=O)(=O)c1ccc2oc([C@H]3CCN(Cc4ccc(OC)cc4)C3)nc2c1,?,?,-17%[88.5 µM],i,63µM*
CC1=C[C@@H](CNC(=O)CCC(=O)O)[C@H](C(C)C)C[C@H]1Cc1nc2ccc(Cl)cc2[nH]1,1%[70.6 µM],-25%[174 µM],2%[88.5 µM],i,-23%[172 µM]
Cc1cccc2c(C3CCN(S(=O)(=O)c4c(Cl)cccc4Cl)CC3)c[nH]c12,-1%,?,-11%,i,?
CNC(=O)c1cc(C2CC2)nc2onc(C3CCN(C(=O)C4CCCC4)C3)c12 (centres undefined),/,?,/,/,-23%
O=C(Nc1ccccc1)N1CCC(Oc2ccccc2-c2nc(-c3ccccc3)no2)C1 (centres undefined),0%,32µM*,-3%,?,25µM*
CC(C)c1noc(C2CCCN2C(=O)c2cc(-c3cccs3)n(C)n2)n1 (centres undefined),1%,-22%,-12%,32µM*,-29%
C[C@]1(CO)[C@H]2Cc3sc(NC(=O)c4ccnc(Cl)c4)nc3[C@@H](CC(=O)O)[C@]2(C)CC[C@H]1O,-18%,i,1%,i,i
Cc1ncc2n1C(=O)N(C1CCN(Cc3ccc(C(F)(F)F)cc3)CC1)C2,?,?,-13%,i,35µM*!
CCNC(=O)c1ccc2c(c1)OCCN(c1cccc(OC(F)(F)F)c1)C2,-29%[70.6 µM],?,?,i,?
CCC(=O)N(C1CCOCC1)C1CCN(Cc2ccc(OC)c(OC)c2)CC1,-2%,-19%,i,i,3%
COc1ccc(-c2cccc(C(=O)N3CCC(NC(=O)c4cccc(Cl)c4)CC3)c2)nn1,/,-28%,/,/,?
C#CCNC(=O)c1nc(-c2ccsc2)c2cnccn12,0%[70.6 µM],-21%[138 µM],i,i,100µM*
Cc1cc(=O)n(CC(=O)N[C@@H]2CCOC[C@H]2Oc2ccccn2)nc1C,1%,i,i,i,i
COc1ccc(-c2noc(CC3CCN(C(=O)Cc4ccsc4)CC3)n2)cc1,?,?,i,i,45µM*
O=C(NC1CC1)C1c2ccccc2C(=O)N(C2CCCCC2)C12CCCCC2 (centres undefined),-6%,?,i,i,32µM*
COc1ccc2cc3c(NC(=O)c4ccco4)nn(C)c3nc2c1,/,/,i,/,/
O=C(Nc1ccc2c(c1)OCCO2)N1c2ccccc2CC1c1nc(C2CC2)no1 (centres undefined),-18%,-26%,0%,13µM*,?
CCn1cc(-c2ccc(C)cc2)cc1C(=O)NC(C)c1ccccn1 (centres undefined),-7%,?,i,i,40µM*
SMILES,hNpr1 antagonist,NIH3T3 tox,GPT2 inh,FLuc inh,HEK293 tox
COc1cccc(CN2Cc3nc(-c4cccc(NC(C)=O)c4)ccc3OCC2=O)c1,-15%[70.6 µM],?,0%[88.5 µM],i,79µM*
Cc1nn2c(c1-c1cccnc1N1CCOCC1)N(C(=O)c1cc3ccccc3n1C)CCC2,5%,?,-15%,i,-11%
CN1C[C@H](C(=O)N2CCN(c3ccccn3)CC2)C[C@H]1c1cccc(C(F)(F)F)c1,-28%[70.6 µM],?,-11%[88.5 µM],i,89µM*
C[C@@H]1C(=O)O[C@H]2[C@H]1CC[C@@]1(C)Cc3sc(Nc4ccccc4)nc3[C@@H](C)[C@H]21,?,?,i,?,?
COc1ccc(-c2nc(-c3c(C)noc3C)cc3[nH]c(C)cc23)cn1,8%[70.6 µM],?,?,i,?
CO[C@H]1C(=O)N(C2CCN(Cc3cccc(C)c3)CC2)[C@H]1c1ccncc1,/,-24%,i,/,-6%
Cc1noc(C)c1CN1C[C@@H]2[C@H](C1)N(CCOc1ccccc1)C(=O)C(C)(C)[S+]2(=O)[O-],-1%,16µM*,5%,i,-23%
Cc1nn2c(c1-c1ccccc1OCc1ccccc1)N(Cc1nccn1C)CCC2,-25%[70.6 µM],?,i,i,100µM*
O=C(Cc1c[nH]c2ncc(-c3ccncc3)cc12)NCc1cccnc1,3%[70.6 µM],79µM*,3%[88.5 µM],i,?
Cc1ccc(-c2cccc(CN3CCCC(NC(=O)C4CC4)C3)c2)cc1Cl (centres undefined),/,?,-9%,/,35µM*
O=C(c1ccccc1)N1Cc2[nH]cnc2C[C@H]1c1nc(-c2ccncc2)no1,1%[70.6 µM],-27%[174 µM],i,i,-17%[172 µM]
Cc1ccc([S+](=O)([O-])N2CCCC(N3C(=O)c4c(c(C)nn4-c4ccccc4)C3C(C)C)C2)cc1 (centres undefined),/,-18%,/,/,i
CC1=C[C@@H](CN2CCN(c3ncccn3)CC2)[C@H](C(C)C)C[C@H]1Cc1nnc(Cc2c[nH]c3ccccc23)o1,0%,?,4%,i,45µM*
COc1cccc(CN2CCOC3(CCN([S+](=O)([O-])c4c(C)noc4C)CC3)C2=O)c1,-4%,20µM*,4%,i,-26%
COCCCn1c(=O)c(C(=O)N2CCN(C(=O)Cc3ccccn3)CC2)nc2cccnc21,/,-3%,i,/,i
COc1ncc(-c2nccc3c(=O)cc(N4CCN(C)CC4)oc23)cn1,1%[70.6 µM],89µM*,2%[88.5 µM],i,-13%[172 µM]
COc1ccc(Nc2ccnc(N3CCC(NC(=O)NC4CCCC4)CC3)n2)cc1,/,?,1%,/,?
COc1ccc(-c2cc(N3CCCC(NC(=O)c4cccn4C)C3)n[nH]2)cc1 (centres undefined),-18%,?,-11%,35µM*,?
CNC(=O)c1cc(C2CC2)nc2c1c(C1CCN([S+](=O)([O-])c3cccs3)C1)nn2C (centres undefined),/,-16%,/,/,-2%
